Experimental data published in PubChem BioAssay (NCI).
The panel holds about 83,000 compounds, 20% with a hit somewhere; the sample as a whole holds those more often.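 Assay: single dose, 48 h. Readout: percent growth (0 = no net growth; negative = cell death). Active: <10.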 A number with no mark means an inactive call. Activity calls are given as the source filed them.

Columns and labels:
Test in all cases: NCI-60 one-dose screen, 48 h (100 = growth as untreated, 0 = no growth, -100 = all killed)
Settings in all cases: 10 µM unless noted
NCI-H23 lung = tested on: NCI-H23 lung
NCI-H226 lung = tested on: NCI-H226 lung
NCI-H322M lung = tested on: NCI-H322M lung
HOP-62 NSCLC = tested on: HOP-62 NSCLC
NCI-H460 lung = tested on: NCI-H460 lung
NCI-H522 lung = tested on: NCI-H522 lung
A549/ATCC NSCLC = tested on: A549/ATCC NSCLC
786-0 renal = tested on: 786-0 renal
COLO 205 colon = tested on: COLO 205 colon
DU-145 prostate = tested on: DU-145 prostate
K-562 leukemia = tested on: K-562 leukemia
MALME-3M melanoma = tested on: MALME-3M melanoma
MDA-MB-231 breast = tested on: MDA-MB-231 breast
RXF 393 renal = tested on: RXF 393 renal
SF-268 CNS = tested on: SF-268 CNS
SF-295 CNS = tested on: SF-295 CNS
SF-539 CNS = tested on: SF-539 CNS
UACC-257 melanoma = tested on: UACC-257 melanoma
M14 melanoma = tested on: M14 melanoma

SMILES | growth (NCI-H23 lung) | growth (NCI-H226 lung) | growth (NCI-H322M lung) | growth (HOP-62 NSCLC) | growth (NCI-H460 lung) | growth (NCI-H522 lung) | growth (A549/ATCC NSCLC) | growth (786-0 renal) | growth (COLO 205 colon) | growth (DU-145 prostate) | growth (K-562 leukemia) | growth (MALME-3M melanoma) | growth (MDA-MB-231 breast) | growth (RXF 393 renal) | growth (SF-268 CNS) | growth (SF-295 CNS) | growth (SF-539 CNS) | growth (UACC-257 melanoma) | growth (M14 melanoma)
CN1C(=O)NC(Cc2c[nH]c3c(Cl)cccc23)C1=O (centres undefined) | 102% | 93.8% | 120% | 107% | 112% | 96.4% | 102% | 109% | 105% | 123% | 101% | 141% | 117% | 92.1% | 110% | 109% | 98.4% | 116% | 108%
CCCCCCCCCCCCCCCC1=NCCN1 | 72.5% | 80.6% | 76.6% | 55.3% | 32.5% | 74% | -15.4% (active) | 78.8% | -70.8% (active) | 72.6% | 3.78% (active) | 103% | 30.6% | 60.6% | 71.3% | 90.9% | 72.5% | 99.9% | 72.3%
O=c1oc2ccccc2cc1-c1cc(-c2ccc(-c3cc(-c4cc5ccccc5oc4=O)nc(-c4cc5ccccc5oc4=O)c3)cc2)cc(-c2cc3ccccc3oc2=O)n1 | 98.5% | 97.8% | 108% | 93.3% | 106% | 97% | 101% | 107% | 103% | 107% | 94.8% | 98.3% | 94.4% | 118% | 104% | 111% | 93.2% | 103% | 103%
COc1ccc(-c2nn(C(=O)NCCN(C)C)cc2-c2ccncc2)cc1Cl | 63.5% | 46.4% | 109% | 16% | 27.4% | 28.2% | 32.6% | 34.8% | 25.1% | 77.6% | 16.5% | 53.8% | 54.5% | 44.6% | 44.8% | 24% | 25.6% | 64.4% | 45.8%
O=c1c2cc(Br)cc(Br)c2nc(-c2ccc(Cl)cc2)n1/N=C/c1cccc(F)c1 | 53.6% | 40.9% | 49.3% | 10.8% | 40.1% | 38.9% | 48.6% | 9.97% (active) | 54.3% | 91.4% | 63.2% | 63.3% | 46.1% | 47.2% | 70.4% | 41% | 64.4% | 93% | 67.5%
Cc1ccccc1Nc1n[nH]c(Cc2ccccc2)n1 | 102% | 100% | 99.1% | 94.6% | 108% | 58% | 100% | 105% | 122% | 103% | 72% | 101% | 110% | 108% | 101% | 103% | 107% | 92.7% | 106%
CS(=O)(=O)c1ccc(C(=O)N/N=C/c2ccc3c(c2)OCO3)cc1 | 96.9% | 91.1% | 96.2% | 96.8% | 107% | 86% | 67.7% | 102% | 110% | 108% | 85.5% | 105% | 107% | 120% | 104% | 101% | 105% | 59.1% | 106%
C=C1C(=O)O[C@H]2[C@H]1CC/C(COC(=O)N[C@@H](Cc1c[nH]c3ccccc13)C(=O)OC)=C\CC[C@@]1(C)O[C@@H]21 | 68.5% | 58.4% | 80.5% | 68.8% | 40.5% | -71.1% (active) | 47.2% | -48.6% (active) | -69.2% (active) | 20.5% | -1.67% (active) | -38.4% (active) | 25.2% | -55.4% (active) | 46.7% | 72.3% | 25.3% | 11.5% | -45.3% (active)
CCOCCNc1ccc(S(=O)(=O)c2ccc(N)cc2)cc1N | 92.5% | 94.6% | 101% | 110% | 109% | 96% | 91.5% | 108% | 110% | 119% | 107% | 109% | 118% | 130% | 97.1% | 96.2% | 109% | 92.8% | 112%
O=C(Nc1cccc(-n2ccc3c(NC(=O)c4ccccc4)nccc32)c1)c1ccc(N2CCOCC2)c(C(F)(F)F)c1 | 28.1% | 33.5% | 27% | 7.08% (active) | 9.44% (active) | -22.8% (active) | 8.39% (active) | -12.3% (active) | -23.4% (active) | 18.7% | 5.25% (active) | 53.4% | 20.8% | -59.8% (active) | 24.2% | -15.4% (active) | 11.9% | 58% | 38.6%
Oc1ccc(-c2nnc3c4[nH]ccc4ncn23)cc1 | 91.5% | 100% | 98.2% | 100% | 90.1% | 81.5% | 93.7% | 95.6% | 105% | 97.2% | 98.4% | 94.5% | 92% | 113% | 103% | 101% | 101% | 117% | 104%
CC(C)c1ccc2c(c1)CCC1C2CCCC1(C)NCc1ccccc1 (centres undefined) | 73% | 103% | 32.6% | 91% | 71.3% | 9.67% (active) | 83.7% | 64.7% | -35.8% (active) | 75% | 11.1% | -32.3% (active) | 39.8% | 51.7% | 79.2% | 96.7% | 90% | -31.2% (active) | -84.9% (active)
CCCCCCCCCCCCCCCCCC(=O)OCCCCCCCCCCCCC | 108% | 97.2% | 130% | 125% | 117% | 111% | 99.5% | 119% | 121% | 117% | 119% | 130% | 135% | 109% | 106% | 117% | 101% | 108% | 114%
CCOC(=O)Cc1cc(Br)c(OCc2ccccc2)c(Br)c1 | 94.1% | 88.4% | 102% | 96.4% | 114% | 80.3% | 104% | 92.8% | 127% | 115% | 86% | 106% | 89.1% | 96.4% | 106% | 92.3% | 106% | 99.6% | 99.6%
COC(=O)c1ccc2c(c1)nc(-c1ccc(Cl)cc1)n2-c1cc(C(C)(C)C)[nH]n1 | 60.7% | 94.3% | 92.5% | 116% | 45.1% | 38% | 47.2% | 46% | 112% | 85.9% | 34.3% | 14.8% | 92% | 45.7% | 68.5% | 43.3% | 60.4% | 62.3% | 33.8%
Cc1ccc(OC2=C(C#N)C(=N)N3C(=NN2)Sc2c(C)ccc(C)c23)cc1 | 85.3% | 93.4% | 102% | 99.6% | 100% | 90.4% | 98.6% | 110% | 106% | 122% | 98% | 120% | 95.4% | 106% | 113% | 96.7% | 102% | 108% | 109%
